In all, about 69,000 compounds went through this assay and about 8,600 (12%) showed an effect of 50% or more. This is one part of a sample in which strong results are shown more often than they occur.

The test system of the assay is Plasmodium berghei. Nature of the assay: Screen against P. berghei liver stage (PbLuc), transformed with Luciferase, at 10uM. The assay is classed as functional, HepG2. To be noted: tested at 10 uM.
`Cc1cnc(CN(C)C2CCCN(Cc3noc(C4CC4)n3)C2)cn1` (stereo not given): the INHIBITION amounted to 10%. Consider `O=C(C1CN(CC2CC2)CC12CCOCC2)N1CCOCC1` (stereo not given), for which the INHIBITION came to -7.24%. Regarding `CNC(=O)[C@@H]1[C@@H](c2ccccc2)CN2CCN(Cc3cc(C)no3)C[C@H]12`, the INHIBITION stood at 31.3%.

As for `Cc1csc(CNC(=O)NCC2(c3ccc4c(c3)OCO4)CC2)n1`, the INHIBITION was 2.29%. For `N#Cc1cccc(CN2C(=O)c3ccccc3CS2(=O)=O)c1`, the INHIBITION was -0.85%. Regarding `CC(C)Oc1ccc(CN)c(C(F)(F)F)c1`, the INHIBITION is 10%. As to `Cc1nc(CN2C[C@@H]3CN(C(=O)[C@H]4CCCO4)C[C@@H]3C2=O)cs1`, the INHIBITION is reported as 19.4%. Turning to `CN(C)C(=O)CC1CC2(CCNCC2)c2cc(F)ccc21` (stereo not given), the INHIBITION is on record as 59.1%. In the case of `O=C(O)c1ccn(-c2ccccc2NC(=O)c2ccccc2Cl)n1`, the INHIBITION is given as 4.1%. Turning to `Cc1ccsc1C(=O)N1CCc2ncc(CN(C)C)n2CC1`, the INHIBITION is reported as 62.9%. Consider `Cc1noc([C@H]2C[C@H]3OCC[C@H]3N(S(C)(=O)=O)C2)n1`, for which the INHIBITION is reported as -31.3%.

For `O=C(C1CCCO1)N1CCC2(CC1)COCCN(Cc1ccncc1)C2` (stereo not given), the INHIBITION is 5.44%. The same measure for `CCn1cnnc1CNC(=O)N1CCC(OCc2ccccc2)CC1`: 23.4%; for `CN1CCC(NCC(O)c2cccc(OCc3ccccc3)c2)CC1` (stereo not given): 14.9%; for `COC(=O)C(C)N(Cc1cc(C)on1)C1CC1` (stereo not given): 52.2%. In the case of `Cc1nc(CN2CCN(c3ccc4nncn4n3)C(C)C2)oc1C` (stereo not given), the INHIBITION is recorded as 7.27%. For the molecule `CC(C)(C)Cc1noc2ncc(C(=O)N3CCSCC3)cc12`, the INHIBITION worked out at 37.7%.

With `CCC(C(=O)NC(C)(C)C)n1ccc2ncccc2c1=O` (stereo not given), the INHIBITION was determined as 20.9%. With `COc1cc(Cl)ccc1CNC(=O)N(C)C(C)CS(C)(=O)=O` (stereo not given), the INHIBITION is 61%. With `Cc1nc(C2CCCN(C(=O)c3ccc(Cl)cn3)C2)no1` (stereo not given), the INHIBITION is -2.53%.

With `CN(C)c1ncccc1CNC(=O)NCc1ccco1`, the INHIBITION is on record as -36.3%. Regarding `Cc1cc(C)nc(N(C)CCn2ccnc2C)n1`, the INHIBITION amounted to -45.7%. `CC(=O)N1CCC(c2nccnc2-c2ccc(F)cc2)CC1`: the INHIBITION was 43.6%. Take `O=C(c1cnccn1)N1CCCC2(CCN(c3ccccn3)C2)C1` (stereo not given): the INHIBITION amounted to -16.1%. With `CN(C)c1nc(N2CCCC2)nc2c1CCN(Cc1nccn1C)CC2`, the INHIBITION came to 50.3%. Take `O=C(O)c1c(-c2cncnc2)ncc2c1CCN(CC1CCOC1)C2` (stereo not given): the INHIBITION is listed as 43%.

On to `Cc1noc(C)c1CNC(=O)N(C1CC1)C(C)c1ccco1` (stereo not given), for which the INHIBITION was 79.1%. As to `O=C(CCNc1ncccn1)N1CCCC(n2cccn2)C1` (stereo not given), the INHIBITION was 50.3%.

Take `O=S(=O)(C1CC1)N1CCC2(COCc3cnc(N4CCOCC4)nc32)C1` (stereo not given): the INHIBITION was -8.69%. Then `Cc1nn(C)c2cn(C(C)C(=O)NCc3ccccn3)nc12` (stereo not given), with 55.7%; and `Cc1noc(C)c1CN1CCn2c(CN3CCN(C)CC3)cnc2C1`, with 21.6%; and `COCc1ncn2c1CN(C(=O)c1ccco1)CC2`, with 4.57%. Take `CC(C)N1CCC(Cc2cncc(-c3cccc(C(=O)O)c3)n2)C1` (stereo not given): the INHIBITION is given as -62.3%. For `CC(C)CCC(=O)N1CCN(C(C)c2nnc(CC(C)C)o2)CC1` (stereo not given), the INHIBITION is reported as 13.8%. Consider `Nc1ncnc2nc(C3CCN(C(=O)Cc4ccccc4)C3)ccc12` (stereo not given), for which the INHIBITION turned out to be 6.3535%. Turning to `Cc1cc(NC(=O)NCC(O)COc2ccccc2)n(C)n1` (stereo not given), the INHIBITION is listed as 25.365%. Take `O=C(NCCn1nc2ccccn2c1=O)c1sccc1-c1ccccc1`: the INHIBITION is given as -20.53%. `O=C(Cc1ccccn1)N1CCC2(CC1)[C@H](O)C[C@@H]2O`: the INHIBITION was 39%. The same measure for `CN(C)CCN1CCC2(CCCN(C(=O)C3CCC3)C2)CC1`: 33%; for `Cc1nc(N2CCN3CCCCC3C2)nc2cc(S(C)(=O)=O)ccc12` (stereo not given): 20.6%; for `Cc1c(F)cccc1S(=O)(=O)NCC(C)(C)CC(C)O` (stereo not given): -11.9%. Turning to `CC(C)N1CCC(c2nccnc2Nc2cnccn2)CC1`, the INHIBITION amounted to 23.9%. With `CCNCCOc1ccc(-c2cc(N)nc3[nH]ccc23)cc1`, the INHIBITION came out at 59.5%. Take `COCCN(Cc1ccoc1)C(=O)c1ccccc1Cl`: the INHIBITION is -33.2%. With `COCCN1CCO[C@@H]2CN(C(=O)NCc3cccnc3)CC[C@@H]2C1`, the INHIBITION is reported as 29.8%. Turning to `CCN(Cc1nccn1C)C1CCN(c2ccccc2)C1=O` (stereo not given), the INHIBITION stood at 42.6%. Then `Cc1cc(C)n(CC2CCCCN2C(=O)c2ccc3c(c2)COC3)n1` (stereo not given), with 56.4%; and `Fc1ccc(CN2CCC3(CC2)CC(c2cccnc2)CO3)cc1` (stereo not given), with 15.4%. In the case of `CC1(C(=O)NC2CCCC2)CN(c2cnccn2)CCO1` (stereo not given), the INHIBITION amounted to 12.3%. In the case of `CCc1nc(C)c(C(=O)N(C)Cc2cnc3ccccn23)o1`, the INHIBITION stood at 10.6%. As for `Cc1cc(C(=O)NCCN2CCCC(C)C2)nn1C(C)(C)C` (stereo not given), the INHIBITION is listed as -5.26%. Consider `Cc1nc(CN2CCCC3(CCN(c4cnn(C)c4)C3=O)C2)cs1` (stereo not given), for which the INHIBITION is 6.55%.

As to `CN1CC(=O)N(c2ccccc2)CC12CCN(Cc1nccn1C)C2` (stereo not given), the INHIBITION is 7.31%. As to `Cc1cc(C)c(CNC(=O)NCC(O)c2ccccc2)c(=O)[nH]1` (stereo not given), the INHIBITION was found to be 15.5%. On to `O=C(N[C@@H]1CN(Cc2ccccc2)C[C@@H]2CCCO[C@@H]21)C1CC1`, for which the INHIBITION is on record as 6.38%.

Source of the values: ChEMBL document CHEMBL4513216, “Probing the Open Global Health Chemical Diversity Library for Multistage-Active Starting Points for Next-Generation Antimalarials” (ACS Infect Dis, 2020).
